Measurements from PubChem BioAssay AID2737 (National Center for Advancing Translational Sciences (NCATS), 2010).
Calls of active or inactive are those of the source.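 Rule for the calls: active = compounds inhibiting cruzain with a measured inhibition constant Ki under 100 µM; inactive = the rest.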

These compounds were tested against Cruzipain (Trypanosoma cruzi) (UniProt P25779) (assay: Confirmation Competitive Binding Assay for Inhibitors of Cruzain). Conditions: recombinant cruzain, Z-FR-AMC fluorogenic cleavage, Ki.
Sequence of Cruzipain (Trypanosoma cruzi) (P25779 123-467 limits assumed): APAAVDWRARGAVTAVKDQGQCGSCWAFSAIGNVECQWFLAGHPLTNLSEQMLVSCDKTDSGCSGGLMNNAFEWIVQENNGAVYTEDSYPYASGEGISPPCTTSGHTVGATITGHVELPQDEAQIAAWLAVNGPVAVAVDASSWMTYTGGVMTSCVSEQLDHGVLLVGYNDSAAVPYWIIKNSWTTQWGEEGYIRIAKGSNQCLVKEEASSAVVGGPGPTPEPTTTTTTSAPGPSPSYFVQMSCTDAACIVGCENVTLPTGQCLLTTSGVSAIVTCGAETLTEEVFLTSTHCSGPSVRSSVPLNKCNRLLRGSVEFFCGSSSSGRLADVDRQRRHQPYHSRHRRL
Experimental: Cruzain is a cysteine protease from the tropical parasite Trypanosoma cruzi. This assay protocol is for follow-up Ki determination of cruzain inhibitors of interest. Cruzain inhibition was determined using a competitive binding assay. See following references for additional details: Jadhav A, et al. J Med Chem. 2010 Jan 14;53(1):37-51. Mott BT, et al. J Med Chem. 2010 Jan 14;53(1):52-60. Assay Provider: Shoichet, Brian; University of California, San Fancisco Screening Center PI: Austin, C.P. Screening Center: NIH Chemical Genomics Center [NCGC]
Cruzain activity was measured by monitoring the cleavage of the fluorogenic substrate Z-Phe-Arg-aminomethylcoumarin (Z-FR-AMC). All cruzain assays were performed in Sodium Acetate 0.1 M pH 5.5 and in the presence of 5 mM dithiothreitol (DTT). The final concentration of cruzain was 0.4 nM, and the substrate concentration was 2.5 uM (Km = 2 uM), except for Ki determination, when the Z-FR-AMC varied from 0.31 to 20 uM, in two fold increments. Assays were conducted in presence of 0.01% Triton X-100. Assays were followed for five minutes, and activity was calculated based on initial rates. […] Data was analyzed with Prism 4 (GraphPad), and Ki values were determined from Lineweaver-Burk and Dixon plots.
With `Cc1ccc(C)c(OCCn2c(CCNC(=O)C3CCCCC3)nc3ccccc32)c1` the Potency was 2000 nM (active).
With `O=C(COc1ccccc1Br)NCCc1nc2ccccc2[nH]1` the Potency was 2000 nM (active).
